The source of these data is PubChem BioAssay (NCATS).

A short description of experiment [1]: Viability qHTS for spleen associated tyrosine kinase inhibitor (SYKi) naive MV4-11 cells (AID 1963823). Further: nearly all actives have a fitted effect of over 40% in size. The gist of the method: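 CellTiter-Glo luminescence, 10 min room-temperature incubation, gave viability. Cells: naive MV4-11 (500/well), treated 72 hr at 37 C, 5% CO2.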
Experiment [2] in a line: Viability qHTS for spleen associated tyrosine kinase inhibitor (SYKi) drug resistant MV4-11 cells (AID 1963824). Further: nearly all actives have a fitted effect of over 35% in size. The essentials:
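SYK-inhibitor-resistant MV4-11 AML cells were seeded at 500 per well onto compound and cultured 72 hours (37 °C, 5% CO2). CellTiter-Glo was then added, and after 10 min at room temperature, luminescence gave viability.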

A short description of experiment [3]: Quantitative highthroughput screen to assess conditional lethalithy of NOMO1 cells grown in RPMI1640 with untreated serum (RPMI+s) (AID 1963876). Further: nearly all actives have a fitted effect of over 35% in size.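 On Viability: 100% = DMSO wells and 0% = empty wells without cells.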 The essentials: (§1)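 Each medium arm—HPLM with 10% dialyzed FBS, or RPMI1640 with 5 mM glucose and 10% untreated or dialyzed FBS—was screened against an 11-point, 3-fold compound titration for 48 h at 37 °C, with CellTiter-Glo luminescence as endpoint.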

Experiment [4] is described as follows: Quantitative highthroughput screen to assess conditional lethalithy of NOMO1 cells grown in Human Plasma-Like Medium with dialyzed fetal bovine serum (HPLM+ds) (AID 1963878). Further: nearly all actives have a fitted effect of over 35% in size.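 On Viability: 100% = DMSO wells and 0% = empty wells on each plate.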 The essentials: as §1
Experiment [5] is described as follows: Quantitative highthroughput screen to assess conditional lethalithy of P12 Ichikawa cells grown in Human Plasma-Like Medium with dialyzed fetal bovine serum (HPLM+ds) (AID 1963879). Further: nearly all actives have a fitted effect of over 35% in size. On Viability: series mostly up to about 46 µM. The settings on record: Potency: viability. The essentials:
as §1

Experiment [6] in a line: Quantitative highthroughput screen to assess conditional lethalithy of P12 Ichikawa cells grown in RPMI1640 with dialyzed fetal bovine serum (RPMI+ds) (AID 1963880). Further: nearly all actives have a fitted effect of over 35% in size.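 On Viability: 100% = DMSO wells and 0% = empty wells on each plate.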 As to conditions: Potency: P12-Ichikawa viability. The essentials: as §1
The nature of experiment [7]: Quantitative highthroughput screen to assess conditional lethalithy of SEM cells grown in Human Plasma-Like Medium with dialyzed fetal bovine serum (HPLM+ds) (AID 1963882). Further: nearly all actives have a fitted effect of over 35% in size. On Viability: series mostly up to about 46 µM. The gist of the method:
as §1

The nature of experiment [8]: Quantitative highthroughput screen to assess conditional lethalithy of SEM cells grown in RPMI1640 with unreated serum (RPMI+s) (AID 1963883). Further: nearly all actives have a fitted effect of over 35% in size.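 On Viability: 100% = DMSO wells and 0% = empty wells without cells.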 The gist of the method:
as §1

A short description of experiment [9]: Quantitative highthroughput screen to assess conditional lethalithy of SEM cells grown in RPMI1640 with dialyzed fetal bovine serum (RPMI+ds) (AID 1963884). Further: nearly all actives have a fitted effect of over 35% in size.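 On Viability: series mostly up to about 46 µM; 100% = DMSO control wells and 0% = empty wells without cells.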 The essentials:
as §1

Experiment [10] is described as follows: Cellular viability qHTS for adrenocortical cancer (ACC) cell line SW-13 (AID 1963989). Further: nearly all actives have a fitted effect of over 65% in size.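 On activity (max response): cells grown in serum-free medium with ITS supplement; on the % scale 0 is the no-effect control and ±100 the full control effect.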 As to conditions: SW-13 ACC cells viability, CellTiter-Glo, 48 h; activity (max response): stronger effect = lower value. The essentials:
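Compound titrations (up to 46 uM final, in DMSO) were applied to SW-13 cells for 48 h at 37C/5% CO2. Reading used CellTiter-Glo after 20 min at room temperature; fitted curves yielded IC50 and efficacy.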

Experiment [11] is described as follows: Quantitative highthroughput screen to assess conditional lethalithy of P12 Ichikawa cells grown in RPMI1640 with untreated serum (RPMI+s) (AID 1963881). Further: nearly all actives have a fitted effect of over 35% in size.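 On Viability: series mostly up to about 46 µM; 100% = DMSO wells and 0% = empty wells without cells.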 The settings on record: Potency: viability. The essentials:
as §1

The nature of experiment [12]: Cellular viability qHTS for adrenocortical cancer (ACC) cell line NCI-H295R (AID 1963990). Further: nearly all actives have a fitted effect of over 60% in size. The gist of the method:
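Readout: CellTiter-Glo luminescence, 20 min RT. Exposure: 48 h, 37C/5% CO2. Cells: NCI-H295R, ITS-DMEM serum-free. Range: up to 46 uM. Analysis: 4PL fit, IC50 plus efficacy.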

A short description of experiment [13]: Quantitative highthroughput screen to assess conditional lethalithy of NOMO1 cells grown in RPMI1640 with dialyzed fetal bovine serum (RPMI+ds) (AID 1963877). Further: nearly all actives have a fitted effect of over 30% in size. The gist of the method:
as §1

Structures are written as SMILES. Values joined by “and” are separate entries in the source; they are usually repeats but may differ in a detail not shown here. Equal entries are not always repeated. Results filed as inconclusive are left out. More than one record can exist for a structure, and the calls need not agree. Active and inactive are the calls of the source. The call rests on the fitted dose curve; in most records, active means well fitted curve in the direction sought with a large enough effect; inconclusive means small, poorly fitted or top-dose-only effect, or another doubt; inactive means no such curve, though single readings can be large; an effect the other way counts as inactive or inconclusive.
Potency means the concentration at half of the fitted maximal effect.

Turning to `CCCCCCCCCC(=O)N[C@@H](Cc1c[nH]c2ccccc12)C(=O)N[C@H](CC(N)=O)C(=O)N[C@@H](CC(=O)O)C(=O)N[C@@H]1C(=O)NCC(=O)N[C@@H](CCCN)C(=O)N[C@@H](CC(=O)O)C(=O)N[C@H](C)C(=O)N[C@@H](CC(=O)O)C(=O)NCC(=O)N[C@H](CO)C(=O)N[C@@H]([C@@H](C)CC(=O)O)C(=O)N[C@@H](CC(=O)c2ccccc2N)C(=O)O[C@@H]1C`, the Potency entry in experiment [1], in experiment [3], in experiment [4], in experiment [5], in experiment [6] and in experiment [7] was “inactive” each time. Further, the Potency entry in experiment [8] and in experiment [9] was “inactive” throughout. In addition, the Potency in [2] is 68.5 nM (active) and inactive. The activity (max response) in experiment [10] was 12.9% (inactive).

As for `CN(C)C1CCN(C(=O)c2ccc(NC(=O)Nc3nc(N4CCOCC4)nc(N4CCOCC4)n3)cc2)CC1`, the Potency in experiment [1] is 25.2 nM (active) and 37.2 nM (active); in experiment [2] it was 35.5 nM (active) and 59 nM (active); in [3] it was 0.662 µM (active); in experiment [4], 0.0235 µM (active); in experiment [7] it was 0.0743 µM (active); in experiment [8], 0.166 µM (active). The Potency in [9] was 0.296 µM (active); in experiment [10] it was 0.316 µM (active).

As for `CNc1nccc(-c2cccnc2Oc2cc(C(=O)Nc3cccc(C(F)(F)F)c3)ccc2C)n1`, the Potency in experiment [1] was 517 nM (active) and 1.18 µM (active); in [2] it was 1.3 µM (active) and 2.09 µM (active). Moreover, the Potency entry in experiment [3], in [5] and in [6] was “inactive” each time.

Regarding `N#CC[C@H](C1CCCC1)n1cc(-c2ncnc3[nH]ccc23)cn1`, the Potency in experiment [1] is 8.2 µM (active); in [2] it was 20.6 µM (active); in experiment [3] it was 14.8 µM (active); in experiment [4], 7.43 µM (active). Further, in experiment [10], the activity (max response) was -17.5% (inactive).

On to `Nc1ccn([C@@H]2O[C@H](CO)[C@@H](O)[C@H]2O)c(=O)n1`, for which the Potency entry in experiment [1], in experiment [2], in experiment [11], in experiment [9] and in experiment [12] was “inactive” each time. The Potency in [3] was 0.0743 µM (active); in experiment [4], 0.0166 µM (active). Besides, the activity (max response) in [10] was 10.2% (inactive).

Take `COc1ccc(-c2nc3ccc(C4=NNC(=O)CC4C)cc3[nH]2)cc1` (configuration not stated): the Potency in experiment [1] was 18.6 µM (active); in [2], 11.8 µM (active); in experiment [10], 18.4 µM (active) and 20 µM (active); in experiment [12], 6.51 µM (active) and 14.1 µM (active). In addition, the Potency entry in [3], in experiment [4], in [5], in experiment [11], in experiment [8] and in experiment [9] was “inactive” throughout.

Consider `COc1cc2nccc(Oc3ccc(NC(=O)Nc4cc(C)on4)c(Cl)c3)c2cc1OC`, for which the Potency in experiment [1] is 0.372 µM (active); in experiment [2] it was 0.833 µM (active); in [8], 3.32 µM (active); in [9] it was 4.69 µM (active); in experiment [10] it was 11.2 µM (active); in experiment [12], 14.1 µM (active). Also, the Potency result in [3] and in experiment [4] was “inactive” in each case.

As for `NC(N)=NC(=O)c1nc(Cl)c(N)nc1N`, the Potency in experiment [1] is 5.39 µM (active) and 841 nM (active); in [2] it was 12.1 µM (active) and 668 nM (active); in experiment [3] it was 0.935 µM (active); in experiment [11], 4.69 µM (active). In addition, the Potency entry in experiment [7], in [8] and in experiment [9] was “inactive” each time. The activity (max response) in experiment [10] was -8.19% (inactive) and -7.03% (inactive).

`CN1CCC(=C2c3ccccc3CCc3sccc32)CC1`: the Potency in experiment [1] is 14.8 µM (active); in experiment [2], 18.6 µM (active). Further, the Potency result in experiment [3], in experiment [5], in experiment [11] and in experiment [8] was “inactive” in each case.

On to `CCc1nc(N)nc(N)c1-c1ccc(Cl)cc1`, for which the Potency in [1] was 3.76 µM (active); in experiment [2], 3.76 µM (active) and 2.63 µM (active); in experiment [5], 1.87 µM (active); in experiment [11], 10.5 µM (active); in experiment [10], 1.46 µM (active) and 3.98 µM (active); in experiment [12], 2.59 µM (active) and 1.78 µM (active). The Potency entry in experiment [3] and in experiment [8] was “inactive” each time.

Turning to `O=C(Nc1ncc(SCCN2CCCC2)s1)[C@]1(c2ccc(S(=O)(=O)C3CC3)cc2)C[C@@H]1C1CCCCC1`, the Potency in [1] was 2.59 µM (active); in experiment [2] it was 2.59 µM (active); in experiment [13], 23.5 µM (active); in [4], 18.7 µM (active).

On to `CC(C)Nc1cc(-c2c[nH]c(C(=O)N[C@H](CO)c3cccc(Cl)c3)c2)c(Cl)cn1`, for which the Potency in experiment [1] is 2.91 µM (active) and 2.09 µM (active); in experiment [2] it was 1.64 µM (active) and 2.63 µM (active); in experiment [3], 14.8 µM (active); in [7], 20.9 µM (active); in experiment [8] it was 18.6 µM (active); in experiment [10], 15.8 µM (active). Further, the Potency in experiment [12] was 8.91 µM (active).

Take `CC(=O)OCCN1C(=O)c2c(C)nc3ccc(S(=O)(=O)N4CCOCC4)cc3c2C1=O`: the Potency entry in experiment [1], in experiment [2], in [7], in [8] and in [9] was “inactive” each time. The Potency in experiment [3] is 0.264 µM (active); in [5], 2.64 µM (active); in [6], 3.32 µM (active). The activity (max response) in [10] is -3.53% (inactive).

Regarding `CCCCNc1cc(C(=O)O)cc(S(N)(=O)=O)c1Oc1ccccc1`, the Potency entry in experiment [1], in experiment [2], in experiment [3], in experiment [6], in [11] and in [7] was “inactive” in each case. For the same compound, the Potency entry in experiment [8], in [9] and in experiment [12] was “inactive” in each case. Further, in experiment [10], the activity (max response) is 16.2% (inactive) and -1.57% (inactive).

In the case of `C#Cc1cccc(Nc2ncnc3cc(OCCOC)c(OCCOC)cc23)c1`, the Potency in [1] is 3.76 µM (active) and 1.86 µM (active); in experiment [2], 6.68 µM (active) and 2.31 µM (active); in experiment [10] it was 4.11 µM (active) and 8.91 µM (active). For the same compound, the Potency entry in [3] is “inactive”.

Take `CC(C)(O)c1cc2nc(-c3cnc(N)nc3)nc(N3CCOCC3)c2s1`: the Potency was 0.58 µM (active) in experiment [1]; 1.16 µM (active) in experiment [2]; 1.87 µM (active) in [3]; 1.26 µM (active) in experiment [10]; 1 µM (active) in experiment [12].

With `COc1cc2ncnc(Nc3ccc(F)c(Cl)c3)c2cc1OCCCN1CCOCC1`, the Potency in experiment [1] was 4.22 µM (active); in experiment [2], 6.68 µM (active) and 3.66 µM (active); in [8], 42.9 µM (active). The Potency result in experiment [3], in [6], in experiment [11] and in [12] was “inactive” throughout.
